Source: PubChem BioAssay (EPA / NIEHS)
Calls of active or inactive are those of the source. Rule for the calls: active = hit-call score of the fitted dose curve at least 0.9, where 1 is the maximum; inactive = score below 0.9.

What was measured:
[1] = ATG_CRE_CIS: Attagene CIS-FACTORIAL HepG2 Assay for human cAMP Responsive Element (CRE) binding protein 3 (AID 2282926); conditions: HepG2 CRE cis-reporter, Attagene multiplexed mRNA; actives raise or lower the signal
Method in brief: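 Capillary electrophoresis of 6-FAM-labelled, HpaI-digested PCR products quantified reporter transcripts. These came from HepG2 transiently transfected with cis-element reporters and exposed to test chemicals for 24 hours, with DMSO defining baseline activity.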

[2] = target: CCAAT/enhancer-binding protein beta (Homo sapiens) (UniProt P17676); assay: ATG_C_EBP_CIS: Attagene CIS-FACTORIAL HepG2 Assay for human CCAAT/Enhancer Binding Protein (C/EBP) beta (AID 2282927); conditions: HepG2 Attagene cis-factorial transcription factor reporter; actives raise or lower the signal
Sequence of CCAAT/enhancer-binding protein beta (Homo sapiens) (P17676 whole entry, looked up): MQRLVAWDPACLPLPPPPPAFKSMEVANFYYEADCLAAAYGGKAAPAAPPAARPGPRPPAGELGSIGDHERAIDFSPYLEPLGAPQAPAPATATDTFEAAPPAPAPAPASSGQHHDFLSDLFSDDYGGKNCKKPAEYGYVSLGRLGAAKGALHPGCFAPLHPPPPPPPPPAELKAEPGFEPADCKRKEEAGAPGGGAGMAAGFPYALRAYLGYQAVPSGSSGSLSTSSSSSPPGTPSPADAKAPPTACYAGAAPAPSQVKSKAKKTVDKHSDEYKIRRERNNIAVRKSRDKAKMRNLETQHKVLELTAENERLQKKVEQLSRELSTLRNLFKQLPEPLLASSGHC
Method in brief: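 HepG2 transiently transfected with multiplexed reporter units under cis-regulatory promoters reporting endogenous C/EBPb activity. After 24 h exposure, reporter mRNA assayed by RT-PCR, fluorescent labelling, HpaI digestion and capillary electrophoresis; bidirectional fitting versus DMSO.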

[3] = ATG_CMV_CIS: Attagene CIS-FACTORIAL HepG2 Assay for human CMV (Internal Marker) (AID 2282928); conditions: HepG2 CMV promoter reporter, transcription factor profiling; actives raise or lower the signal;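 note: endpoint acts as a background internal control marker rather than a target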
Method in brief: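 Readout: fluorescent reporter cDNA fragments separated by capillary electrophoresis after RT-PCR and HpaI cut. Cells: HepG2 carrying transfected cis-promoter reporter constructs, dosed 24 h. Endpoint serves as background internal-marker control, fit bidirectionally versus DMSO.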

[4] = ATG_DR4_LXR_CIS: Attagene CIS-FACTORIAL HepG2 Assay for human Liver X Receptor (LXR), DR4 submotif (AID 2282929); conditions: HepG2 Attagene DR4 cis-reporter, mRNA transcription; actives raise or lower the signal
Method in brief: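 HepG2 cells transiently transfected with cis-promoter-driven multiplexed reporter units (DR4 element) were dosed for 24 h. Reporter mRNA was quantified by RT-PCR, fluorescent primer extension, HpaI digestion and capillary electrophoresis; bidirectional fitting versus DMSO baseline.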

[5] = target: Aryl hydrocarbon receptor (Homo sapiens) (UniProt P35869); assay: ATG_Ahr_CIS: Attagene CIS-FACTORIAL HepG2 Assay for human Aryl Hydrocarbon Receptor (Ahr) (AID 2282930); conditions: HepG2 AhR cis-factorial reporter transcription; actives raise or lower the signal
Sequence of Aryl hydrocarbon receptor (Homo sapiens) (P35869 whole entry, looked up): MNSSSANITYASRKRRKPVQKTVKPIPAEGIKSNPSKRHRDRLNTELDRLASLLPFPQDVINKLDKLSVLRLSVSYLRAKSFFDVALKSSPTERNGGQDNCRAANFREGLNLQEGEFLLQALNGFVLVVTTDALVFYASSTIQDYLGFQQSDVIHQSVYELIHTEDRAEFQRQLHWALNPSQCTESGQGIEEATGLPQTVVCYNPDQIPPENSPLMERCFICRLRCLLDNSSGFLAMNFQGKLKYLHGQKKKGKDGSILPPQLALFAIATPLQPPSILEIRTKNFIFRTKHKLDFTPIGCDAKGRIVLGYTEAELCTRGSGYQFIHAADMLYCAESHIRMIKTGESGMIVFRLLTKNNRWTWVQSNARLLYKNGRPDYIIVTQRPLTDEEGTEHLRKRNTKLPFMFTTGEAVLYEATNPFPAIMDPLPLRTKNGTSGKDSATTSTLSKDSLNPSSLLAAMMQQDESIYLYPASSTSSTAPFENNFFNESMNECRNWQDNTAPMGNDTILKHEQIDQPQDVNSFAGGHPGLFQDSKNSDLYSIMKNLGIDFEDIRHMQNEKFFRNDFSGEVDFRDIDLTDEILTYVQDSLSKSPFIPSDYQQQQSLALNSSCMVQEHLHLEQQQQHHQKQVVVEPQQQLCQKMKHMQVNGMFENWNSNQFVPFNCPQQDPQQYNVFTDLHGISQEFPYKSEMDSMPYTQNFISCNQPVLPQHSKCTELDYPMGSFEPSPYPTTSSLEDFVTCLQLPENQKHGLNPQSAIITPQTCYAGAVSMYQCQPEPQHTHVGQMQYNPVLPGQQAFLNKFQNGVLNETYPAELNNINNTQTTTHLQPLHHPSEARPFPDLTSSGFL
Method in brief: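 HepG2 cells transiently transfected with cis-element-driven multiplexed reporter units; endogenous AhR activity read as reporter mRNA 24 h after dosing, via RT-PCR, 6-FAM labelling, HpaI digestion and capillary electrophoresis. Bidirectional fit relative to DMSO.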

[6] = ATG_AP_1_CIS: Attagene CIS-FACTORIAL HepG2 Assay for human Activator Protein 1 (AP-1) (AID 2282931); conditions: HepG2 Attagene cis-factorial AP-1 reporter mRNA; actives raise or lower the signal
Method in brief: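 HepG2 cells transiently transfected with cis-element-driven multiplex reporter units; 24 h compound exposure. Reporter mRNA quantified by RT-PCR, FAM-labelled fragments resolved by capillary electrophoresis; bidirectional fit versus DMSO baseline.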

[7] = ATG_AP_2_CIS: Attagene CIS-FACTORIAL HepG2 Assay for human Activator Protein 2 (AP-2) (AID 2282932); conditions: HepG2 AP-2 cis-reporter, Attagene transcription factor profiling; actives raise or lower the signal
Method in brief: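 Liver-derived HepG2 line, cis-reporter system measuring endogenous factors; 24 h dosing; reporter mRNA detected by fluorescent RT-PCR and capillary electrophoresis.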

[8] = ATG_BRE_CIS: Attagene CIS-FACTORIAL HepG2 Assay for human Bone Morphogenetic Protein (BMP) Response Element (BRE) (AID 2282933); conditions: HepG2 BMP response element reporter, Attagene transcription factor profiling; actives raise or lower the signal
Method in brief: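 Endogenous transcription factor activity read in transiently transfected HepG2 cells after 24 h chemical exposure. Bidirectional curve fitting against DMSO; readout is reporter transcript level by RT-PCR with capillary electrophoresis of labelled products.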

[9] = target: Retinoic acid receptor alpha (Homo sapiens) (UniProt P10276); assay: ATG_DR5_RAR_CIS: Attagene CIS-FACTORIAL HepG2 Assay for human Retinoic Acid Receptor Alpha (RARE), DR5 submotif (AID 2282934); conditions: HepG2 Attagene cis-factorial RARE DR5 reporter, mRNA; actives raise or lower the signal
Sequence of Retinoic acid receptor alpha (Homo sapiens) (P10276 whole entry, looked up): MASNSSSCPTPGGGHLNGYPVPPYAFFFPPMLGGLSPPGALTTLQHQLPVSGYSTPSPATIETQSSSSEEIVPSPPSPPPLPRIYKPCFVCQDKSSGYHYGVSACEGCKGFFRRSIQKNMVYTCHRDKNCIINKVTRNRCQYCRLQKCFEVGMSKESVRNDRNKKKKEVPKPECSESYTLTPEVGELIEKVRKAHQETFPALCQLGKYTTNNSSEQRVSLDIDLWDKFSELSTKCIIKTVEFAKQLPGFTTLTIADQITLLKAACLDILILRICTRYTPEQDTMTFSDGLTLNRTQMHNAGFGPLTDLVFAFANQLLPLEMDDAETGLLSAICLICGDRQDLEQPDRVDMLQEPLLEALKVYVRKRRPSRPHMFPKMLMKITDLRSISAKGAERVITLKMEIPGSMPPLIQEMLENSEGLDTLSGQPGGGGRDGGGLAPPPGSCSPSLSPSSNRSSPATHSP
Method in brief: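 HepG2 cells transiently transfected with multiplexed reporter units; DR5 cis-element drives reporter through endogenous transcription factors. After 24 h dosing, reporter mRNA quantified by RT-PCR, fluorescent labeling, HpaI digestion and capillary electrophoresis; bidirectional fitting versus DMSO.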

Measured: AC50

NCCN1CCNCC1
inactive: [1] | [2] | [3] | [4] | [5] | [6] | [7] | [8] | [9]

[Cu+]
active: [5] 15 µM
inactive: [1] | [2] | [3] | [4] | [6] | [7] | [8] | [9]

C=C(C)C(=O)OCCOCCOC(=O)C(=C)C
inactive: [1] | [2] | [3] | [4] | [5] | [6] | [7] | [8]

CCCCN(CCO)CCO
inactive: [1] | [2] | [3] | [4] | [5] | [6] | [7] | [8]

CCCO
inactive: [1] | [2] | [3] | [4] | [5] | [6] | [7] | [8]

CCCO[Si](OCCC)(OCCC)OCCC
inactive: [1] | [2] | [3] | [4] | [5] | [6] | [7] | [8]

CC(C)CCCC(C)(C)O
inactive: [1] | [2] | [3] | [4] | [5] | [6] | [7] | [8]

CCCCCCCCOS(=O)(=O)O
inactive: [1] | [2] | [3] | [4] | [5] | [6] | [7] | [8]

CC(=O)OC/C=C(C)/C=C/C=C(C)/C=C/C1=C(C)CCCC1(C)C
active: [6] 40.6 µM
inactive: [1] | [2] | [3] | [4] | [5] | [7] | [8]

COC(=O)c1ccc(C(=O)OC)cc1
inactive: [1] | [2] | [3] | [4] | [5] | [6] | [7] | [8] | [9]

O=C(O)c1ccco1
inactive: [1] | [2] | [3] | [4] | [5] | [6] | [7] | [8]

[O-]/[N+](=N\O)c1ccccc1
inactive: [1] | [2] | [3] | [4] | [6] | [7] | [8] | [9]
active: [5] 4.26 µM

CCCCCCCCCCCCOC(C)=O
inactive: [1] | [2] | [3] | [4] | [5] | [6] | [7] | [8] | [9]

CN(C)C(=O)Nc1ccccc1
inactive: [1] | [2] | [3] | [4] | [5] | [6] | [7] | [8] | [9]

NNC(=O)OCc1ccccc1
inactive: [1] | [2] | [3] | [4] | [5] | [6] | [7] | [8] | [9]

CCCCC1CCCCC(=O)O1 (stereo unspecified)
inactive: [1] | [2] | [3] | [4] | [5] | [6] | [7] | [8]

C=CC(C)CCCC(C)(C)O (stereo unspecified)
inactive: [1] | [2] | [3] | [4] | [5] | [6] | [7] | [8]

CCC(C)C1CCCCC1=O (stereo unspecified)
inactive: [1] | [2] | [3] | [4] | [5] | [6] | [7] | [8] | [9]

CC(C)OB(OC(C)C)OC(C)C
inactive: [1] | [2] | [3] | [4] | [6] | [7] | [8]

C=CC(=O)OCCCCCC
inactive: [1] | [2] | [3] | [4] | [6] | [7] | [8]

CCc1cccc(O)c1
inactive: [1] | [2] | [3] | [4] | [5] | [7] | [8]

C[C@H](CCC(=O)O)[C@H]1CC[C@H]2[C@@H]3CC[C@@H]4C[C@H](O)CC[C@]4(C)[C@H]3CC[C@]12C
active: [2] 62.7 µM | [4] 29.4 µM | [5] 62.7 µM | [8] 165 µM
inactive: [1] | [3] | [6]

CC(C)C(=O)c1ccccc1
inactive: [1] | [2] | [3] | [4] | [5] | [7] | [8] | [9]

OCCN1CCOCC1
inactive: [1] | [2] | [3] | [4] | [5] | [6] | [8] | [9]

N#CCCNCCC#N
inactive: [1] | [2] | [3] | [4] | [5] | [6] | [8]

CC(CCO)CC(C)(C)C (stereo unspecified)
inactive: [1] | [2] | [3] | [4] | [5] | [6] | [7] | [8] | [9]

CCCC1CCC(=O)CC1
inactive: [1] | [2] | [3] | [4] | [6] | [8]
active: [5] 44.4 µM

CCOC(=O)COC(=O)c1ccccc1C(=O)OCC
inactive: [1] | [2] | [3] | [4] | [5] | [7] | [8]
